In PubChem BioAssay (EPA / NIEHS):
The source made the active and inactive calls. How the source made its calls: active means hit-call score of the fitted dose curve at least 0.9, where 1 is the maximum; inactive means score below 0.9.

Assays:
[1] = ATG_DR4_LXR_CIS: Attagene CIS-FACTORIAL HepG2 Assay for human Liver X Receptor (LXR), DR4 submotif (AID 2282929); settings: HepG2 Attagene DR4 cis-reporter, mRNA transcription; AC50: actives raise or lower the signal unless noted; outcome: actives raise or lower the signal unless noted
Method in brief: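 Transiently transfected HepG2 liver cells; cis-regulated reporters; 24 h dosing. RT-PCR plus CE read-out of reporter mRNA. DMSO baseline, bidirectional curve fitting.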

[2] = biological target: Aryl hydrocarbon receptor (Homo sapiens) (UniProt P35869); assay: ATG_Ahr_CIS: Attagene CIS-FACTORIAL HepG2 Assay for human Aryl Hydrocarbon Receptor (Ahr) (AID 2282930); settings: HepG2 AhR cis-factorial reporter transcription; actives raise or lower the signal
Chain of Aryl hydrocarbon receptor (Homo sapiens) (P35869 whole entry, looked up): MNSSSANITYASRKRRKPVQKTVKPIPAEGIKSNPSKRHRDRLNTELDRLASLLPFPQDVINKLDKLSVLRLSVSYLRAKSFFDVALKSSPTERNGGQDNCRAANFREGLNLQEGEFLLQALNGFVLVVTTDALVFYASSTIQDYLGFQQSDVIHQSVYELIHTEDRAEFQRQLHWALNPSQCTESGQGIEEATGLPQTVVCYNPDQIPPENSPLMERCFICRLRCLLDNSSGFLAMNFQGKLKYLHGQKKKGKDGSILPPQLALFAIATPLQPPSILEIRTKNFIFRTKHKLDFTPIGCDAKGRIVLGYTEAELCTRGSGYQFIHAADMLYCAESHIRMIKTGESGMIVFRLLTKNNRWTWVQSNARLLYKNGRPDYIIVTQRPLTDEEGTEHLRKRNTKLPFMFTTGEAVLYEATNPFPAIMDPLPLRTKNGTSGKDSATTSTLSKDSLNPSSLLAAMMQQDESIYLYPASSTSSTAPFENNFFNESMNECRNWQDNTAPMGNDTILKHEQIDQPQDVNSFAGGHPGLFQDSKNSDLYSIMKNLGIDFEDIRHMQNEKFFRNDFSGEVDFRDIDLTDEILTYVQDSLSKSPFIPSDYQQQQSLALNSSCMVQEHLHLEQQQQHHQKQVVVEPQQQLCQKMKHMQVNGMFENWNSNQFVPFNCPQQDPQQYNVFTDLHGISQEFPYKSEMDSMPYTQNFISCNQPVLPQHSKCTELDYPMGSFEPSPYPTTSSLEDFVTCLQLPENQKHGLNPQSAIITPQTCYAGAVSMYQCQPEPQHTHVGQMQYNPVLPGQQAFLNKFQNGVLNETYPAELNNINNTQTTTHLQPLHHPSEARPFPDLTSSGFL
Method in brief: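 Endogenous factor activity is tracked through cis-promoter reporter units transfected into HepG2 cells. Transcript levels at 24 h are read by fluorescent RT-PCR and capillary electrophoresis, with activity in either direction scored relative to DMSO.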

[3] = ATG_AP_1_CIS: Attagene CIS-FACTORIAL HepG2 Assay for human Activator Protein 1 (AP-1) (AID 2282931); settings: HepG2 Attagene cis-factorial AP-1 reporter mRNA; actives raise or lower the signal
Method in brief: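 We transfected HepG2 cells transiently with a set of cis-regulated reporter transcription units, dosed them for 24 h, and quantified reporter mRNA via RT-PCR and capillary electrophoresis, scoring gain or loss of signal relative to DMSO.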

[4] = ATG_AP_2_CIS: Attagene CIS-FACTORIAL HepG2 Assay for human Activator Protein 2 (AP-2) (AID 2282932); settings: HepG2 AP-2 cis-reporter, Attagene transcription factor profiling; AC50: actives raise or lower the signal unless noted; outcome: actives raise or lower the signal unless noted
Method in brief: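 HepG2 cells transiently transfected with cis-element reporter units and exposed for 24 h. Reporter mRNA measured by RT-PCR, FAM labelling, HpaI digestion and capillary electrophoresis. Changes in either direction fitted relative to DMSO.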

[5] = ATG_BRE_CIS: Attagene CIS-FACTORIAL HepG2 Assay for human Bone Morphogenetic Protein (BMP) Response Element (BRE) (AID 2282933); settings: HepG2 BMP response element reporter, Attagene transcription factor profiling; actives raise or lower the signal
Method in brief: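 HepG2 cells transiently transfected with multiplexed cis-element reporter units were dosed with chemical for 24 h. Reporter mRNA was measured by RT-PCR with fluorescent labelling, HpaI digestion and capillary electrophoresis; bidirectional fitting relative to DMSO.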

[6] = biological target: Retinoic acid receptor alpha (Homo sapiens) (UniProt P10276); assay: ATG_DR5_RAR_CIS: Attagene CIS-FACTORIAL HepG2 Assay for human Retinoic Acid Receptor Alpha (RARE), DR5 submotif (AID 2282934); settings: HepG2 Attagene cis-factorial RARE DR5 reporter, mRNA; actives raise or lower the signal;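 on AC50: reporter responds to endogenous RAR alpha beta and gamma in HepG2 not RARA alone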
Chain of Retinoic acid receptor alpha (Homo sapiens) (P10276 whole entry, looked up): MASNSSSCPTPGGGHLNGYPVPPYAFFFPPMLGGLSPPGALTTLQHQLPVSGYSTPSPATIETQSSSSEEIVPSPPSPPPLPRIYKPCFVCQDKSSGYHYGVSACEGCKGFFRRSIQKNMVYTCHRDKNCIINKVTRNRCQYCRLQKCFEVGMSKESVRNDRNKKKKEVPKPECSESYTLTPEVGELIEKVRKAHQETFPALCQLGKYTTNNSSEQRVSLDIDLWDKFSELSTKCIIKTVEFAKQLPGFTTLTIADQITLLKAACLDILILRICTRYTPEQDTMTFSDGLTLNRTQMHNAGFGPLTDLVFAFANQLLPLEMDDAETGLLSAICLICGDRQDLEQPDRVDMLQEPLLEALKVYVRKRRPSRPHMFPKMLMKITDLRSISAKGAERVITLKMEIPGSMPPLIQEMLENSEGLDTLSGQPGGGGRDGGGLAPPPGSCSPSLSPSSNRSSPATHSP
Method in brief: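 After 24 h of chemical exposure, transiently transfected HepG2 cells were lysed for total RNA; the DR5-regulated reporter transcript was quantified via RT-PCR and capillary electrophoresis, with activity fitted bidirectionally against DMSO.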

[7] = biological target: Transcription factor E2F1 (Homo sapiens) (UniProt Q01094); assay: ATG_E2F_CIS: Attagene CIS-FACTORIAL HepG2 Assay for human E2F Transcription Factor 1 (AID 2282935); settings: HepG2 Attagene cis-reporter, E2F reporter RNA transcripts; actives raise or lower the signal
Chain of Transcription factor E2F1 (Homo sapiens) (Q01094 whole entry, looked up): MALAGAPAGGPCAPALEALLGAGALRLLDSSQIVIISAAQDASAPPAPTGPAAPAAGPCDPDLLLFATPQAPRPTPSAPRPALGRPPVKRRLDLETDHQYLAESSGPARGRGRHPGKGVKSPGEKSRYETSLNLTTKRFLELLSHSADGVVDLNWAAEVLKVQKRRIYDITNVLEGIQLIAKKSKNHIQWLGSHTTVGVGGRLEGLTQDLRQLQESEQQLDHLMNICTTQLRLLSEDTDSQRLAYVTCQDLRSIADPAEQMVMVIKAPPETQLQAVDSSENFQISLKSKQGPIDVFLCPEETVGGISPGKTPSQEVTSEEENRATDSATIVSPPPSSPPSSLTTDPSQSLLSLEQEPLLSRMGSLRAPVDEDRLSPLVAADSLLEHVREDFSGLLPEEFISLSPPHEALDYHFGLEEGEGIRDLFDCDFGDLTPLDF
Method in brief: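 Endogenous E2F1 activity read through cis-promoter reporter units transfected into HepG2. After 24 h compound treatment, reporter mRNA measured by RT-PCR, HpaI digestion and capillary electrophoresis. Bidirectional fit versus DMSO.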

[8] = ATG_E_Box_CIS: Attagene CIS-FACTORIAL HepG2 Assay for human Enhancer Box (E-box) (AID 2282936); settings: HepG2 E-box cis-reporter transcription, actives raise or lower the signal
Method in brief: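 HepG2 cells transiently transfected with multiplexed cis-element reporter units, dosed 24 h; reporter mRNA quantified by RT-PCR, 6-FAM labelling, HpaI digestion and capillary electrophoresis. E-box (USF1) signal fitted bidirectionally vs DMSO.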

[9] = ATG_M_61_CIS: Attagene CIS-FACTORIAL HepG2 Assay for M61 Transcription Factor (Internal Marker) (AID 2282937); settings: HepG2 Attagene CIS-FACTORIAL M61 internal marker reporter; actives raise or lower the signal
Method in brief: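 Multiplexed reporter mRNA assay, HepG2 human hepatoma cells, 24 h treatment. Signal: FAM-labelled, HpaI-digested RT-PCR fragments by CE. Fit: bidirectional, baseline DMSO.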

[10] = ATG_EGR_CIS: Attagene CIS-FACTORIAL HepG2 Assay for human Early Growth Response 1 (EGR1) (AID 2282938); settings: HepG2 Attagene CIS-FACTORIAL EGR reporter mRNA; actives raise or lower the signal
Method in brief: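 Multiplexed cis-reporter system in human hepatoma HepG2 cells, transiently transfected. Cells are dosed for 24 h; reporter transcripts are amplified, fluorescently tagged and sized by capillary electrophoresis, with DMSO as negative control.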

[11] = ATG_ERE_CIS: Attagene CIS-FACTORIAL HepG2 Assay for Estrogen Response Element (ERE) (AID 2282940); settings: HepG2 ERE cis-reporter, Attagene RNA transcript; actives raise or lower the signal
Method in brief: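 HepG2 cells transiently transfected with cis-promoter-driven multiplexed reporter transcription units report endogenous TF activity. After 24 h compound exposure, reporter mRNA is quantified by RT-PCR with capillary electrophoresis fluorescence; bidirectional fitting versus DMSO baseline.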

[12] = ATG_Ets_CIS: Attagene CIS-FACTORIAL HepG2 Assay for human Erythroblast Transformation Specific (ETS) (AID 2282941); settings: HepG2 ETS cis-reporter transcription; AC50: actives raise or lower the signal unless noted; outcome: actives raise or lower the signal unless noted
Method in brief: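 Steps: transfect HepG2 with multiple reporter units; treat compound 24 h; isolate RNA, DNase-treat, reverse-transcribe; PCR-amplify, label with 6-FAM, digest with HpaI; separate by capillary electrophoresis. Activity fitted both directions versus DMSO.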

[13] = biological target: Hepatocyte nuclear factor 3-beta (Homo sapiens) (UniProt Q9Y261); assay: ATG_FoxA2_CIS: Attagene CIS-FACTORIAL HepG2 Assay for human Forkhead box A2 (FOXA2) (AID 2282942); settings: HepG2 cis-reporter transcription factor activity, 24 h; actives raise or lower the signal
Chain of Hepatocyte nuclear factor 3-beta (Homo sapiens) (Q9Y261 whole entry, looked up): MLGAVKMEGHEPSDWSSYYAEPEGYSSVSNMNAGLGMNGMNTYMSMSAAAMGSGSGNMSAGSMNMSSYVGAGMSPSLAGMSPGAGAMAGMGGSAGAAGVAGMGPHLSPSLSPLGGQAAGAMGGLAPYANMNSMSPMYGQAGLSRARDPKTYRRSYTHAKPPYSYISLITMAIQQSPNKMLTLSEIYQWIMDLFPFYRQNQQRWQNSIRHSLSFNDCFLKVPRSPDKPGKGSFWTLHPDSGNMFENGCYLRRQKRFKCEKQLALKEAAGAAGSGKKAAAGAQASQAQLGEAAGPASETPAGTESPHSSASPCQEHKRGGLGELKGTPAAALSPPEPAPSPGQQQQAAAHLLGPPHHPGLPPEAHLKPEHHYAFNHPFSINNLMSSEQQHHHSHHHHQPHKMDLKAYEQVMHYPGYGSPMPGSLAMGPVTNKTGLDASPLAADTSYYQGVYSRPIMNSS
Method in brief: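 Multiplexed cis-element reporter assay in transiently transfected HepG2. Twenty-four hours post-dosing, RNA was reverse-transcribed, amplified, FAM-labelled, HpaI-digested and separated by CE. Activity gain or loss relative to DMSO.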

[14] = ATG_FoxO_CIS: Attagene CIS-FACTORIAL HepG2 Assay for human Forkhead box O (FoxO) (AID 2282943); settings: HepG2 Attagene cis-reporter, FoxO element, mRNA; actives raise or lower the signal
Method in brief: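 Transfected HepG2 reporter cells exposed to test chemical for 24 h; reporter RNA measured by reverse transcription, PCR and fluorescent capillary electrophoresis; curves fitted for increases and decreases against DMSO.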

[15] = ATG_GATA_CIS: Attagene CIS-FACTORIAL HepG2 Assay for human GATA Binding Protein (AID 2282944); settings: HepG2 GATA cis-element reporter, Attagene multiplex mRNA; actives raise or lower the signal
Method in brief: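 HepG2 cells transiently transfected with multiplexed cis-element reporter units reflecting endogenous transcription factor activity; reporter mRNA measured after 24 h dosing by RT-PCR, 6-FAM labeling, HpaI digestion and capillary electrophoresis. Bidirectional fitting versus DMSO baseline.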

[16] = ATG_GLI_CIS: Attagene CIS-FACTORIAL HepG2 Assay for human Zinc Finger Protein GLI1 (AID 2282945); settings: HepG2, Attagene cis-factorial reporter mRNA, GLI element; actives raise or lower the signal
Method in brief: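 Transiently transfected HepG2 cells report endogenous transcription factor activity via cis-element-driven reporter units. After 24 h compound exposure, reporter mRNA was measured by RT-PCR with capillary electrophoresis; bidirectional fitting against DMSO baseline.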

[17] = biological target: Bile acid receptor (Homo sapiens) (UniProt Q96RI1); assay: ATG_IR1_CIS: Attagene CIS-FACTORIAL HepG2 Assay for human Nuclear Receptor Subfamily 1 Group H Member 4 (NR1H4), IR1 submotif (AID 2282946); settings: IR1 reporter transcription, actives raise or lower the signal
Chain of Bile acid receptor (Homo sapiens) (Q96RI1 whole entry, looked up): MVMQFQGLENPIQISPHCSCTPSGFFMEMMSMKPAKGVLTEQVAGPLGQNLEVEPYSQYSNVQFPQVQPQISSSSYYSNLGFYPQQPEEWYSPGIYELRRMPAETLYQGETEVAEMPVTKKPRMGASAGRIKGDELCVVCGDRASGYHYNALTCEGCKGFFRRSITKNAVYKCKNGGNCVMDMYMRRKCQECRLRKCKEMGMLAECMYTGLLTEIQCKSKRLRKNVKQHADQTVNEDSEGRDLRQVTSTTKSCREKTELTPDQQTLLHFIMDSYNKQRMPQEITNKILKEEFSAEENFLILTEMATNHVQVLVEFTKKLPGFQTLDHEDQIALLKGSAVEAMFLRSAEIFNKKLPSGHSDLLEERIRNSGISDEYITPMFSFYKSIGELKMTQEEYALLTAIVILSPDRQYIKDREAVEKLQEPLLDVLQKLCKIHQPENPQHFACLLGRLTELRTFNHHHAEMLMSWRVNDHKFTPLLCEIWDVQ
Method in brief: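 HepG2 cells transiently transfected with multiple cis-promoter-driven reporter units to measure endogenous transcription factor activity; 24 h exposure. Reporter mRNA read by RT-PCR, FAM labelling, HpaI digestion and capillary electrophoresis. Bidirectional fit versus DMSO.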

[18] = ATG_GRE_CIS: Attagene CIS-FACTORIAL HepG2 Assay for human Glucocorticoid Response Elements (GRE) (AID 2282947); settings: HepG2 GRE cis-reporter, Attagene multiplex mRNA; AC50: actives raise or lower the signal unless noted; outcome: actives raise or lower the signal unless noted
Method in brief: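 Transiently transfected HepG2 cells carrying GRE cis-reporter units (endogenous TF activity) dosed 24 h; reporter mRNA quantified by RT-PCR, 6-FAM labelling, HpaI digestion and capillary electrophoresis. Bidirectional fit versus DMSO baseline.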

[19] = ATG_ISRE_CIS: Attagene CIS-FACTORIAL HepG2 Assay for human Interferon Regulatory Factor 1 (IRF1) binding to an Interferon-Stimulated Response Element (ISRE) (AID 2282948); settings: HepG2 ISRE cis-reporter (Attagene), mRNA transcription readout; actives raise or lower the signal
Method in brief: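 Transfected HepG2 (multiple reporter transcription units, cis elements) dosed 24 h. RNA → oligo(dT) RT → PCR → 6-FAM primer extension → HpaI → CE. DMSO = negative control/baseline.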

[20] = ATG_M_19_CIS: Attagene CIS-FACTORIAL HepG2 Assay for M19 Transcription Factor (Internal Marker) (AID 2282939); settings: HepG2 Attagene CIS-FACTORIAL M19 internal marker reporter; actives raise or lower the signal
Method in brief: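 HepG2 cells transiently transfected with cis-regulated multiple reporter transcription units were dosed for 24 h; reporter mRNA was quantified by RT-PCR, 6-FAM primer-extension labelling, HpaI digestion and capillary electrophoresis, with bidirectional fitting against DMSO baseline.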

Measured: AC50

COc1cc(OC)nc(NC(=O)NS(=O)(=O)Nc2ccccc2C(=O)N(C)C)n1
inactive: [1] | [2] | [3] | [4] | [5] | [6] | [7] | [8] | [9] | [10] | [11] | [12] | [13] | [14] | [15] | [16] | [17] | [18] | [19]

C=CC(F)(F)C(F)(F)C(F)(F)C(F)(F)F
inactive: [1] | [2] | [3] | [4] | [5] | [6] | [7] | [8] | [9] | [10] | [20] | [11] | [12] | [14] | [15] | [16] | [17] | [18] | [19]

C[C@]12CC[C@@H]3c4ccc(O)cc4CC[C@H]3[C@@H]1CC[C@@H]2OC(=O)CCC1CCCC1
inactive: [3] | [4] | [6] | [7] | [9] | [10] | [20] | [12] | [13] | [17] | [18] | [19]
active: [1] 14.8 µM | [2] 126 µM | [5] 58.2 µM | [8] 73.3 µM | [11] 0.0823 µM | [14] 177 µM | [16] 100 µM

Cc1cc(Cc2cc(C)cc(C(C)(C)C)c2O)c(O)c(C(C)(C)C)c1
inactive: [4] | [5] | [8] | [9] | [20] | [11] | [15] | [18] | [19]
active: [1] 100 µM | [2] 55.6 µM | [3] 24.9 µM | [6] 11.4 µM | [7] 170 µM | [10] 100 µM | [12] 79.4 µM | [14] 51.4 µM | [16] 165 µM | [17] 169 µM

CCOC(=O)CN[C@@H](C(=O)N1CC[C@H]1C(=O)NCc1ccc(/C(N)=N/O)cc1)C1CCCCC1
inactive: [1] | [2] | [3] | [4] | [5] | [6] | [7] | [8] | [9] | [10] | [20] | [11] | [12] | [14] | [15] | [16] | [17] | [18] | [19]

NNC(=O)CCCCC(=O)NN
inactive: [1] | [2] | [3] | [4] | [5] | [6] | [7] | [8] | [9] | [10] | [11] | [12] | [13] | [14] | [15] | [16] | [17] | [18] | [19]

CC1COCc2cc3c(cc21)C(C)(C)C(C)C3(C)C (stereo not drawn)
inactive: [5] | [9] | [11] | [12] | [13] | [14] | [16] | [17] | [18] | [19]
active: [1] 158 µM | [2] 91.3 µM | [3] 79.4 µM | [4] 173 µM | [6] 100 µM | [7] 159 µM | [8] 179 µM | [10] 152 µM | [15] 158 µM
